# Test results as given in the supplement of paper PMC11732987, “Enantioselective OTUD7B fragment discovery through chemoproteomics screening and high-throughput optimisation” (Communications Chemistry, 2025).
# Biological target: T1, USP38 (UniProt Q8NB14)
# T1 sequence (whole entry): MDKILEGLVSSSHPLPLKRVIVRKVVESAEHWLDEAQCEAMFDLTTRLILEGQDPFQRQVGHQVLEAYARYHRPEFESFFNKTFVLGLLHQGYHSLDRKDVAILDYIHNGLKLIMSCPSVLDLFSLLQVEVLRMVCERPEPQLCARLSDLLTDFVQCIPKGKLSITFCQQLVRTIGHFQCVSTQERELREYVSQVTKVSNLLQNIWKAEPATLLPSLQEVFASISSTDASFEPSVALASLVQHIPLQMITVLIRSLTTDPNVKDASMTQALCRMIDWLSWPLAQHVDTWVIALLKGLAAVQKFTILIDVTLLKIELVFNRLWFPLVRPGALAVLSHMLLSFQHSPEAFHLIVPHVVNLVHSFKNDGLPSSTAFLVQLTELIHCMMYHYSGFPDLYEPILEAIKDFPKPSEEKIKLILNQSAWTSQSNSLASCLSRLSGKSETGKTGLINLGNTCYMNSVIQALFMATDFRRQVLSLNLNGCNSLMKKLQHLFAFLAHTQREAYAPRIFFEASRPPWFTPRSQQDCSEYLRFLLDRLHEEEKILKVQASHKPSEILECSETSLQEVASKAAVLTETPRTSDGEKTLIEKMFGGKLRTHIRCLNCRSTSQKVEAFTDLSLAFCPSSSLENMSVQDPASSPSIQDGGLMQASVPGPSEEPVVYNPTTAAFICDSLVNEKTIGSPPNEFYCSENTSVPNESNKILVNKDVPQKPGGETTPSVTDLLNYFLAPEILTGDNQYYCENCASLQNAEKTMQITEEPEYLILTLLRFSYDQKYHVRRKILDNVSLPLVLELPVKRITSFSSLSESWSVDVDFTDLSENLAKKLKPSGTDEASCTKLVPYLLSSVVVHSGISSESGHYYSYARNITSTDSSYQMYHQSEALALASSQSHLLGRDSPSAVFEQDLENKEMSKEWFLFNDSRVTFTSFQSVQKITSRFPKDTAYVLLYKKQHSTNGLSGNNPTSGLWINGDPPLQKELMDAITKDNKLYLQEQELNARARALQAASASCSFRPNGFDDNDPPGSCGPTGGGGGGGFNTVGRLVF
# Experiment: log2 ratio of Biotin-Ahx-Ub-VS probe labelling (fragment/DMSO); higher = less target engagement (more negative = stronger competition), active = hit call of the paper (q ≤ 0.05, log2 ratio ≤ -1)
# Settings: compound concentration: 200 uM; treatment time: 3 h
# Protocol: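 Competitive ABPP in HEK293T cell lysate. Lysates were treated with each chloroacetamide fragment at 200 µM for 3 h, then with Biotin-Ahx-Ub-VS (0.5 µM, 1 h), NeutrAvidin-enriched and analysed by diaPASEF LC-MS/MS. Protein LFQ was median-normalised; average log2 ratio is fragment/DMSO from an unpaired t-test (n=3 treated, n=44 DMSO). Hits: q ≤ 0.05, log2 ratio ≤ -1, unique peptides ≥ 2.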
row,Structure (SMILES),log2 ratio of Biotin-Ahx-Ub-VS probe labelling
1,O=C(CCl)NC(C1CC1)C1CC1,-0.124 (inactive)
2,CC(C)CN(C(=O)CCl)C1CC1,0.00725 (inactive)
3,N#CC1(NC(=O)CCl)CCCC1,-0.0299 (inactive)
4,Cc1nc(NC(=O)CCl)sc1C,-0.00435 (inactive)
5,Cc1nnc(NC(=O)CCl)s1,-0.33 (inactive)
6,O=C(CCl)NCc1ccco1,-0.144 (inactive)
7,CC1CN(C(=O)CCl)CC(C)O1 (centres undefined),-0.205 (inactive)
8,Cc1cc(NC(=O)CCl)no1,-0.139 (inactive)
9,CC(NC(=O)CCl)c1cccs1 (centres undefined),-0.0174 (inactive)
10,O=C(CCl)NCC1CCC1,0.000742 (inactive)
11,O=C(CCl)Nc1cccc(Cl)c1,-0.568 (inactive)
12,Cc1ncsc1CNC(=O)CCl.Cl,0.147 (inactive)
13,CC1CCCCC1NC(=O)CCl (centres undefined),-0.0227 (inactive)
14,CC1CCCCN1C(=O)CCl (centres undefined),-0.196 (inactive)
15,O=C(CCl)NCC1CCCO1 (centres undefined),-0.00745 (inactive)
16,Cc1cccc(NC(=O)CCl)c1,-0.146 (inactive)
17,O=C(CCl)N1CCCC1=O,-0.1 (inactive)
18,CN(C(=O)CCl)C1CCCCC1,0.0172 (inactive)
19,O=C(CCl)N1CCCCCCC1,-0.0744 (inactive)
